An excerpt weighted towards active compounds, which were near 19% of everything screened.
TDP1 inh: qHTS Assay for Inhibitors of Tyrosyl-DNA Phosphodiesterase (TDP1) | Tyrosyl-DNA phosphodiesterase 1 (Homo sapiens), Q9NUW8 | recombinant TDP1, AlphaScreen DNA substrate cleavage | Potency, µM (titrated, usually from 130 µM), without a hit: at the highest dose activity change, negative = inhibition, usual class: inhibitors | hit rate 0.28% among 350,000; note: potency is the fitted concentration of half-maximal effect; nearly all actives have a fitted effect of over 40% in size
Target sequence (Q9NUW8 whole entry, looked up): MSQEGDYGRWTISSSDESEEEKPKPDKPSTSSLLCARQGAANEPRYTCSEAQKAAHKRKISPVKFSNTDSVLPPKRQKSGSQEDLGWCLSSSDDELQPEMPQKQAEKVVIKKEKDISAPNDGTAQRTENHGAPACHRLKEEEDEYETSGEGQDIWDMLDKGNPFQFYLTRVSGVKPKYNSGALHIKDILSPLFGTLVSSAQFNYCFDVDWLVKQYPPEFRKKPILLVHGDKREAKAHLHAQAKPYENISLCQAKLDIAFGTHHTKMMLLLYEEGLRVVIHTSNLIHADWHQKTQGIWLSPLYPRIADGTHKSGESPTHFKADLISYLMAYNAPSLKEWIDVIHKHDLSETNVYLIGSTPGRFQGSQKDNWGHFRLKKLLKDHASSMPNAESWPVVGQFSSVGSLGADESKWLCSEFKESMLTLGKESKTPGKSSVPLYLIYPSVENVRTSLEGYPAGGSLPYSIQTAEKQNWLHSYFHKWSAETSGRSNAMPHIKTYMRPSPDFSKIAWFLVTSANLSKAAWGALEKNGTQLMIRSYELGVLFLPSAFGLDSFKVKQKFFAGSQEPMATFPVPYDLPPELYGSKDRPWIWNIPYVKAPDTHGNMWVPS
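Signal: AlphaScreen proximity between streptavidin donor and anti-FITC acceptor beads on intact substrate. Reaction: Tdp1 1 nM, substrate 15 nM final, 5 min RT after 15 min compound preincubation.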
ELG1 DNA repair: qHTS screen for small molecules that inhibit ELG1-dependent DNA repair in human embryonic kidney (HEK293T) cells expressing luciferase-tagged ELG1; AID 504467, 2011; Potency, µM (highest dose often 46.1 µM), inactives show at the highest dose activity change, negative = inhibition, most hits filed as inhibitors; HEK293T ELG1-luciferase reporter, luminescence, 16 h; DNA damage induced by 5-fluorouridine; hit rate 2.3% among 330,000; note: potency is the fitted concentration of half-maximal effect; nearly all actives have a fitted effect of over 55% in size
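5-Fluorouridine DNA damage + compound/DMSO, 2,000 cells/well, 16 h, 37 °C/5% CO2. ONE-Glo, 30 min RT, luminescence. Readout = decrease in reporter signal.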
TDP1 cell CPT: qHTS for Inhibitors of human tyrosyl-DNA phosphodiesterase 1 (TDP1): qHTS in cells in presence of CPT; hit rate 12% among 420,000; Potency, µM (titrated, usually from 46.2 µM), for inactives: at the top dose activity change, negative = growth inhibition, most hits filed as inhibitors; AID 686979, 2013; chicken DT40 Tdp1-/-;hTDP1 cells + 20 nM CPT, ATP luminescence, 48 h; note: potency is the fitted concentration of half-maximal effect; nearly all actives have a fitted effect of over 55% in size
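Chicken DT40 Tdp1-/- cells complemented with human TDP1, 400 cells/well, exposed to compounds plus 20 nM camptothecin for at least 48 h at 37 C; viability read as ATP content by CellTiter-Glo luminescence.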
TDP1 cell noCPT: qHTS for Inhibitors of human tyrosyl-DNA phosphodiesterase 1 (TDP1): qHTS in cells in absence of CPT; DT40 Tdp1-/- hTDP1 cells, no CPT, ATP luminescence, 48 h; Potency, µM (highest dose often 46.2 µM), for the others: at the top dose activity change, negative = growth inhibition, usual class: inhibitors; hit rate 15% among 420,000; note: potency is the fitted concentration of half-maximal effect; nearly all actives have a fitted effect of over 55% in size
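Chicken DT40 Tdp1-/- cells stably complemented with human TDP1 were seeded at 400 cells/well with DMSO in place of 20 nM camptothecin. After compound pinning, cells grew at least 48 hr at 37 °C; viability read by CellTiter-Glo luminescence.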
IL-1B inflam inh: qHTS for Inhibitors of Inflammasome Signaling: IL-1-beta AlphaLISA Primary Screen; THP-1 LPS/ATP IL-1B secretion, AlphaLISA, 16 h; stronger effect = lower value; activity change, % at 57.5 µM; hit rate 4.7% among 360,000; AID 743279, 2014; in the data active = activity change below about -50%; inconclusive = mostly about -30% to -49%
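Secreted IL-1B measured by AlphaLISA bead assay after 16 h compound exposure of THP-1 cells; compounds (final up to 57.5 uM) added 1 h before LPS (250 ng/mL) and ATP (1.25 mM) stimulation; lower signal means less secretion.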
Giardia killer: Small Molecules that selectively kill Giardia lamblia: qHTS; Giardia lamblia trophozoite viability; activity change, % at 7.66 µM, hits read low; hit rate 0.15% among 340,000; AID 540267, 2011; in the data active = activity change below about -80%; inconclusive = between about -30% and that limit;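 note: parasites exposed to compound for two days anaerobically before the ATP read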
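Giardia lamblia trophozoites (100 cells/well) were incubated with compounds for 48 h at 37 deg C under anaerobic conditions. Viability was read as ATP content by one-step luminescence after 15-30 min at room temperature.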
* hit, by the source's call; i = inactive; ? = inconclusive; nt = not tested or not shown; [ ] = another dose, or the depositor's remark. Unless noted, calls come from the whole dose curve; as a rule, active = well fitted curve in the direction sought with a large enough effect; inconclusive = small, poorly fitted or top-dose-only effect, or another doubt; inactive = no such curve, though single readings can be large; an effect the other way counts as inactive or inconclusive. % is set by controls: 0 for no effect and ±100 for the full control effect.

SMILES	TDP1 inh	ELG1 DNA repair	TDP1 cell CPT	TDP1 cell noCPT	IL-1B inflam inh	Giardia killer
Clc1ccccc1-c1nnc2sc(CCc3ccccc3)nn12	8.2%	-1.7%	?	?	0.0	9.5
COc1ccc(OCCNC(=O)C2(C)CCN2Cc2ccc3ccccc3c2)cc1 (stereo not given)	nt	nt	29.1µM*	16.4µM*	-13.6	nt
Cc1ccc(NC(=O)c2c3c(nc4ccccc24)CCC3)cc1	0.0%	1.8%	-2.8%	-6.6%	8.3	-9.9
CCc1cccc(C)c1NC(=O)CCCSc1nc2ccccc2s1	3.2%	?	18.4µM*	16.4µM*	9.9	8.7
Cc1ccc2c(c1)Oc1ccc(NC(=O)CCl)cc1C(=O)N2	2.5%	?	2.59µM*	2.31µM*	-100.0*	-10.9
O=C(c1cccc(Br)c1)N1CCN(c2cnn(-c3ccccc3)c(=O)c2Cl)CC1	-1.2%	-12.8%	?	16.4µM*	20.5	-3.4
O=C(Nc1cccc(N2C(=O)C3CCCCC3C2=O)c1)c1ccccc1 (stereo not given)	-0.2%	-9.1%	-20.6%	-0.4%	18.4	?
O=C(N[C@@H]1C/C=C\C[C@@H](CC(=O)N(CCO)Cc2ccccc2)C(=O)NCCOC1=O)OCC1c2ccccc2-c2ccccc21	-2.2%	-28.1%	16.4µM*	9.2µM*	16.6	27.7
COC(=O)c1ccc2c(=O)n(Cc3ccc(C(=O)NC(C)C)cc3)c(=S)[nH]c2c1	4.7%	9.5%	?	23.1µM*	32.0	9.9
CCCCCn1c(N2CCN(c3cccc(Cl)c3)CC2)nc2c1c(=O)[nH]c(=O)n2C	1.2%	23.1µM*	20.6µM*	23.1µM*	?	2.3
O=S(=O)(Oc1ccccc1N1CCCCC1)c1ccccc1	2.9%	-6.6%	-6.7%	?	37.1	36.9
Cc1oc(-c2ccc(Cl)cc2)cc1C(=O)N1CCC1(C)C(=O)O (stereo not given)	nt	nt	29.1µM*	?	-4.8	nt
CCCN(CC(=O)Nc1ccc(Cl)cc1Cl)C(=O)/C=C/c1cc(OC)ccc1OC	5.5%	?	?	29.1µM*	0.0	4.5
COC(=O)[C@@]1(Cc2ccc(F)cc2)[C@H]2c3cc(C(=O)N4CCCC4)n(Cc4cc(F)cc5c4OCOC5)c3C[C@H]2CN1C(=O)c1ccccc1	14.7%	nt	?	?	-28.5	nt
CC(Sc1nc2ccccc2c(=O)n1CC1CCCO1)C(=O)Nc1ccc(S(N)(=O)=O)cc1 (stereo not given)	nt	?	-10.7%	-28.9%	-6.7	-6.2
COc1ccc(CC(=O)Nc2ncc([N+](=O)[O-])s2)cc1OC	2.4%	2.6%	?	?	105.8	-89.4*
O=C(CSc1oc(-c2cccs2)nc1S(=O)(=O)c1ccccc1)Nc1ccc(F)cc1	8.8%	nt	16.4µM*	?	nt	nt
COc1ccc(CNC(=O)CCCCCNC(=O)N2CCn3c2nc2ccccc23)cc1	2.6%	-2.1%	-5.6%	?	-18.3	27.7
CC(C)CC(c1nnnn1CC1CCCO1)N1CCN(c2cccc(Cl)c2)CC1 (stereo not given)	4.9%	1.6%	25.9µM*	16.4µM*	-4.1	-0.5
CCc1nc(CNC(=O)C2CCC(=O)N(Cc3cccc(OC)c3)C2)no1 (stereo not given)	-0.1%	?	-1.1%	26.4%	-7.8	13.5
COc1ccc(C=NNC(=O)c2ccccc2OCc2ccc(F)cc2)c(OC)c1	-0.7%	?	?	?	29.1	6.9
COc1cc(SC)ccc1C(=O)N1CCN(c2ccc(O)cc2)CC1	2.7%	20.6µM*	?	9.2µM*	23.7	0.6
S=C(NCc1ccco1)Nc1ccc(Cl)c(Cl)c1	9.8%	2.4%	?	?	-100.6*	11.1
COc1ccc(S(=O)(=O)Nc2ccc(C)cc2)cc1OC	2.1%	-4.1%	-6.6%	-13.3%	18.4	11.9
Cc1nnc(SC(C)C(=O)Nc2ccc(Cl)cc2Cl)[nH]c1=O (stereo not given)	-0.4%	4.0%	-12.4%	8.6%	27.8	23.4
SMILES	TDP1 inh	ELG1 DNA repair	TDP1 cell CPT	TDP1 cell noCPT	IL-1B inflam inh	Giardia killer
CCOC(=O)CSc1nc2sc3c(c2c(=O)n1-c1ccc(OC)cc1)CC(C(C)C)OC3 (stereo not given)	nt	nt	-1.9%	-19.5%	nt	nt
COc1ccc(OC)c(NC(=O)c2ccccc2N(Cc2ccccc2)S(C)(=O)=O)c1	1.2%	?	14.6µM*	?	?	4.5
CN(C)CCCN1c2ccc(O)cc2Sc2ccc(Cl)cc21	nt	nt	?	?	-30.0	nt
CCOc1ccccc1OCCCC(=O)Nc1cc(S(=O)(=O)N2CCOCC2)ccc1OC	0.1%	?	-8.3%	?	9.6	-9.9
O=C(Nc1ccccc1)C1=C[C@H](c2csc3ccccc23)C[C@H](OCc2ccc(CO)cc2)O1	6.4%	?	16.4µM*	16.4µM*	?	11.0
c1ccc(-c2oc3ncnc(NCCCN4CCOCC4)c3c2-c2ccccc2)cc1	4.1%	?	?	23.1µM*	-22.2	15.0
O=C(NCCCc1ccccc1)c1cccc([N+](=O)[O-])c1	-2.6%	?	-25.1%	-26.0%	-2.6	9.1
O=C(NCCO)c1ccc(Cl)c(Cl)c1	4.2%	18.3%	-15.0%	-14.0%	15.1	18.1
CCc1nc2c(OCc3ccccc3C(=O)OC)cccn2c1N(C)C(=O)c1ccncc1	nt	nt	?	-23.4%	23.1	nt
COc1ccc(N(CC(=O)NC2CCCCCC2)S(=O)(=O)c2ccccc2)cc1Cl	-0.1%	-14.0%	?	?	4.5	13.8
CCc1cccc(C)c1NC(=O)C(c1ccccc1)N1CCC1=O (stereo not given)	3.1%	-7.2%	-17.7%	-7.7%	-8.4	34.2
CCCOc1ccc(C2=CSC3=NCCN23)cc1	nt	?	0.2%	-16.3%	9.6	-3.2
Cc1ccc2c(CN(C)Cc3ccc(Cl)cc3Cl)cc(=O)oc2c1	nt	-8.0%	-29.4%	?	?	7.9
CCOC(=O)C1=C(C2=CCCCC2)c2ccc(OC)cc2N(S(=O)(=O)C(F)(F)F)C1C(=O)OCC (stereo not given)	-0.7%[56.1 µM]	-20.1%	5.8µM*	2.31µM*	?	-15.2
Cc1nc(C(=O)NCCCO)cc2c1[nH]c1ccccc12	nt	29.9%	?	?	-8.0	20.0
COc1ccc2[nH]c3c(c2c1)CCN1C(=O)N([C@@H](C)C(=O)NCc2c(F)cccc2Cl)C(=O)[C@]31C	nt	-23.8%	18.4µM*	?	-7.8	-18.7
CSc1ccc(CNCCCN(C)C)cc1	-2.7%	-18.2%	?	?	-54.3*	38.4
Cc1ccccc1OCC(O)Cn1c(=N)n(Cc2ccccc2)c2ccccc21 (stereo not given)	nt	?	4.11µM*	5.17µM*	-106.4*	-14.3
CC(NC(=O)c1cc(F)c(F)c(F)c1F)c1ccc(-n2ccnc2)cc1 (stereo not given)	4.2%	4.7%	23.1µM*	?	?	8.2

Screening results deposited in PubChem BioAssay by National Center for Advancing Translational Sciences (NCATS).
